# Test results as given in PubChem BioAssay (NCI).
# This is part of a sample that, as a whole, favours compounds with a hit. Of some 83,000 tested, about 20% had one in any assay.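 Results are percent growth after 48 hours of single-concentration exposure. 100 means growth as in untreated cells, lower positive values show inhibition; negative values down to -100 show cell death.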 Unmarked numbers belong to inactive results. Activity calls are given as the source filed them. Rule for the calls: active = growth percent below 10; inactive = the rest.
# System: MCF7 breast
# Assay: NCI-60 one-dose screen, 48 h (100 = growth as untreated, 0 = no growth, -100 = all killed)
# Settings: 10 µM unless noted
row,SMILES,growth
1,COc1cnc2c(c1)C(=O)c1c-2n(CCCBr)c(=O)c2cc([N+](=O)[O-])ccc12,1.77% (active)
2,C/C(=C(/c1ccc(O)cc1)c1ccc(OCCN2CCCC2)cc1)c1ccccc1,22.2%
3,CCCCCCCCCc1cc(CN2CCCCC2)c(O)c(CN2CCCCC2)c1,44%
4,CCCCN(CC)CCCCCCCCCCN1CCCc2cc(OC)ccc21,99%
5,COc1cc(NC(N)=NCC(C)(C)COc2ccc(C(F)(F)F)cc2)cnc1C#N,32.5%
6,COc1ccc2nc(NC(=O)c3cccnc3Nc3cc(OC)c(OC)c(OC)c3)sc2c1,8.16% (active)
7,CCN(CC)CCC(=O)c1ccc(OC)c2ccccc12,11.9%
8,COc1ccc(/C=C2\N=C3Sc4cc(Cl)ccc4C(=O)N3C2=O)cc1,94.7%
9,Nc1c(C(=O)Nc2ccccc2)sc2nc3c(cc12)CN(CCc1ccccc1)CC3,85.8%
10,CC(C)Oc1nc2c(c(=O)n(C)c(=O)n2C)n1C,95.2%

# System: HCT-116 colon
# Assay: as above
# Settings: 10 µM unless noted
row,SMILES,growth
1,Fc1ccc(Cc2ccc(F)cc2)cc1,102%
2,O=c1ccc2cc3ccccc3cc2[nH]1,99.2%
3,COc1ccc(-c2nn(-c3ccccc3)cc2/C=C/C(=O)OCc2cn(-c3ccc(F)c(Cl)c3)nn2)cc1,84.8%
4,COc1ccccc1N1CCN(CCn2c(=O)c3c(c4ccccc4n3C)n(C)c2=O)CC1,98.4%
5,CCCCCCCCCCNC(=O)CCl,69.3%
6,N=S(=O)(NC(=O)c1ccc(Cl)cc1Cl)c1ccc(Br)s1 (centres undefined),80.6%
7,CCOC(=O)/C=C/C(=O)[C@H](CC(C)C)NC(=O)[C@H](Cc1ccccc1)NC(=O)OCc1ccccc1,47.6%
8,COC1/C=C\OC2(C)Oc3c(C)c(O)c4c(O)c(c(CN(C)CCO)c(O)c4c3C2=O)NC(=O)/C(C)=C\C=C/C(C)C(O)C(C)C(O)C(C)C(OC(C)=O)C1C (centres undefined),107%
9,COc1nc2c(cc1S(=O)(=O)c1ccccc1)CCc1c-2cnn1Cc1ccccc1,32.5%
10,O=S(=O)(NCCCNc1cc(-c2cn(-c3ccccc3)nc2-c2ccccc2)ccn1)c1ccc(C(F)(F)F)cc1,43.2%
11,N#CC1=C(N)Oc2c(ccc3ccccc23)C1c1cccs1 (centres undefined),8.25% (active)
12,CCN(CC)CCCNc1cc(OC)cc2nc3cc(Cl)ccc3nc12,-91.8% (active)
13,O=C(CN1CCN(c2cc3c(cc2F)c(=O)c(C(=O)O)cn3C2CC2)CC1)Nc1nc(-c2ccc(Cl)cc2)cs1,13.7%
14,O=C1CC(c2nc3ccccc3[nH]2)CN1C1CCCCC1 (centres undefined),109%
15,COc1cc(OC)c(/C=C/c2cc[n+](C)c3ccccc23)c(OC)c1,11.4%
16,CCN(CC)c1ccc(CNc2cc(C)nc3ccc(OC)cc23)cc1,54.8%
17,CCCCCN(CCCCC)CCC[C@@H](C)[C@H]1CC[C@H]2[C@@H]3[C@H](OCCCN)C[C@@H]4C[C@H](OCCCN)CC[C@]4(C)[C@H]3C[C@H](OCCCN)[C@]12C,22.7%
18,COc1cc(OC)c(/C=C/S(=O)(=O)Cc2ccc(OC)c(N)n2)c(OC)c1,2.03% (active)
19,CC(=O)C1=C(O)C=C2Oc3c(C(=O)/C=C/c4cc(C(F)(F)F)cc(C(F)(F)F)c4)c(O)c(C)c(O)c3[C@]2(C)C1=O,-30% (active)
20,COc1cc(OC)c(/C=C/C(=O)c2c(OC)cc(OC)cc2OC)c(OC)c1,8.7% (active)
21,c1ccc(CSc2ncnc3nc[nH]c23)nc1,93.1%
22,C=C(CN1CCN(c2cccc(C(F)(F)F)n2)CC1)c1ccc(C(=O)Nc2ccccc2N)cc1,15.5%
23,CN1CCOCCOCCOc2ccccc2NC(=O)c2nc(cnc2N)-c2ccc(cc2)S1(=O)=O,29.1%
24,COc1cc(/C=N/N(C)C)ccc1O,101%
25,O=C(/C=C/c1ccc(B(O)O)cc1)/C=C/c1ccc(B(O)O)cc1,-94.4% (active)
26,CCC(=O)OCc1cccc(OC)c1,95.1%
27,COc1cnc2c(c1)C(=O)c1c-2n(CCCBr)c(=O)c2cc([N+](=O)[O-])ccc12,-24.8% (active)
28,C/C(=C(/c1ccc(O)cc1)c1ccc(OCCN2CCCC2)cc1)c1ccccc1,41.2%
29,CCCCCCCCCc1cc(CN2CCCCC2)c(O)c(CN2CCCCC2)c1,39.1%
